About 7,900 targets were measured; listed, in parts, are those with a hit and a random draw of the rest. About 0.6% of all pairs of compound and target were hits.
Legend:
Assay in all cases: log2 fold change, soluble protein after heating vs DMSO (PISA); higher = thermal stabilisation; K562 cells, 10 uM, 30 min; active = over 0.2 and 3.5 SD of the protein, either way, in both replicates (recomputed)
[1] = compound: COC1=CC=C(C=C1)CN2C=CC3=C2C=C(C=C3)C(=O)NO
How it was run: (§1)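 K562 cells (2×10^6 cells/mL) were treated with 10 μM compound for 30 min, and aliquots were heated for 3 min over 48°C-58°C. Pooled aliquots were extracted in PBS with 0.5% NP-40 at 4°C, and the supernatant after 21,000xg for 90 min was measured by TMTpro 16plex LC-MS/MS with channel sums equalised. Reported thermal stability, relative to control samples and from duplicates, is a log2 fold change.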

filanesib = compound: CON(C)C(=O)N1N=C(c2cc(F)ccc2F)S[C@@]1(CCCN)c1ccccc1 [filanesib]
How it was run: as §1

zotarolimus = compound: CO[C@H]1C[C@@H]2CC[C@@H](C)[C@@](O)(O2)C(=O)C(=O)N2CCCC[C@H]2C(=O)O[C@H]([C@H](C)C[C@@H]2CC[C@H](n3cnnn3)[C@H](OC)C2)CC(=O)[C@H](C)/C=C(\C)[C@@H](O)[C@@H](OC)C(=O)[C@H](C)C[C@H](C)/C=C/C=C/C=C/1C [zotarolimus]
How it was run: as §1

idasanutlin = compound: COc1cc(C(=O)O)ccc1NC(=O)[C@@H]1N[C@@H](CC(C)(C)C)[C@](C#N)(c2ccc(Cl)cc2F)[C@H]1c1cccc(Cl)c1F [idasanutlin]
How it was run: as §1

alisertib = compound: COc1cc(Nc2ncc3c(n2)-c2ccc(Cl)cc2C(c2c(F)cccc2OC)=NC3)ccc1C(=O)O [alisertib]
How it was run: as §1

[2] = compound: COc1cc2nc(-c3cc(F)ccc3O)nc(N[C@@H]3CNC[C@H]3C(C)(C)O)c2cc1OC
How it was run: as §1

gefitinib = compound: COc1cc2ncnc(Nc3ccc(F)c(Cl)c3)c2cc1OCCCN1CCOCC1 [gefitinib]
How it was run: as §1

[3] = compound: COc1cccc2cc(-c3nc([C@H]4CC[C@H](C(=O)O)CC4)n4ncnc(N)c34)[nH]c12
How it was run: as §1

lapatinib = compound: CS(=O)(=O)CCNCc1ccc(-c2ccc3ncnc(Nc4ccc(OCc5cccc(F)c5)c(Cl)c4)c3c2)o1 [lapatinib]
How it was run: as §1

pictilisib = compound: CS(=O)(=O)N1CCN(Cc2cc3nc(-c4cccc5[nH]ncc45)nc(N4CCOCC4)c3s2)CC1 [pictilisib]
How it was run: as §1

[4] = compound: CS(=O)(=O)c1ccc(-c2cnc(N)c(C(=O)Nc3ccccc3)n2)cc1
How it was run: as §1

crizotinib = compound: C[C@@H](Oc1cc(-c2cnn(C3CCNCC3)c2)cnc1N)c1c(Cl)ccc(F)c1Cl [crizotinib]
How it was run: as §1

[5] = compound: C[C@@H]1COCCN1C2=NC(=NC(=C2)C3(CC3)S(=O)(=O)C)C4=C5C=CNC5=CC=C4
How it was run: as §1

[6] = compound: C[C@H](C1=CC=C(C=C1)C(=O)NC2=C3C=CNC3=NC=C2)N
How it was run: as §1

duvelisib = compound: C[C@H](Nc1ncnc2nc[nH]c12)c1cc2cccc(Cl)c2c(=O)n1-c1ccccc1 [duvelisib]
How it was run: as §1

gandotinib = compound: Cc1cc(Nc2cc(CN3CCOCC3)c3nc(C)c(Cc4ccc(Cl)cc4F)n3n2)n[nH]1 [gandotinib]
How it was run: as §1

tozasertib = compound: Cc1cc(Nc2cc(N3CCN(C)CC3)nc(Sc3ccc(NC(=O)C4CC4)cc3)n2)n[nH]1 [tozasertib]
How it was run: as §1

[7] = compound: Cc1cc(SCc2sc(-c3ccc(C(F)(F)F)cc3)nc2C)ccc1OCC(=O)O
How it was run: as §1

doramapimod = compound: Cc1ccc(-n2nc(C(C)(C)C)cc2NC(=O)Nc2ccc(OCCN3CCOCC3)c3ccccc23)cc1 [doramapimod]
How it was run: as §1

ispinesib = compound: Cc1ccc(C(=O)N(CCCN)[C@@H](c2nc3cc(Cl)ccc3c(=O)n2Cc2ccccc2)C(C)C)cc1 [ispinesib]
How it was run: as §1

Measured: log2 fold change

CMTR1 (UniProt Q8N1G2)
active: [1] -0.337
inactive: filanesib 0.001 | zotarolimus -0.013 | idasanutlin -0.052 | alisertib -0.026 | [2] 0.065 | gefitinib 0.025 | [3] 0.017 | lapatinib -0.012 | pictilisib 0.009 | [4] 0.02 | crizotinib 0.014 | [5] 0.011 | [6] 0.059 | duvelisib 0.05 | gandotinib 0.025 | tozasertib 0.002 | [7] 0.029 | doramapimod -0.036 | ispinesib -0.002

COX7B (UniProt P24311)
Sequence of UniProt P24311 (P24311 whole entry, looked up): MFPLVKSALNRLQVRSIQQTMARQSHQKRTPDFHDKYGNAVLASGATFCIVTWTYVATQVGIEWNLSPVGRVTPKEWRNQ
inactive: [1] 0.112 | filanesib 0.028 | zotarolimus -0.003 | idasanutlin -0.012 | alisertib 0.038 | [2] -0.018 | gefitinib 0.023 | [3] 0.094 | lapatinib -0.009 | pictilisib -0.039 | [4] -0.026 | crizotinib 0.013 | [5] 0.02 | [6] -0.171 | duvelisib 0.034 | gandotinib 0.05 | tozasertib 0.072 | [7] 0.014 | doramapimod -0.067

CSTF3 (UniProt Q12996)
Sequence of UniProt Q12996 (Q12996 whole entry, looked up): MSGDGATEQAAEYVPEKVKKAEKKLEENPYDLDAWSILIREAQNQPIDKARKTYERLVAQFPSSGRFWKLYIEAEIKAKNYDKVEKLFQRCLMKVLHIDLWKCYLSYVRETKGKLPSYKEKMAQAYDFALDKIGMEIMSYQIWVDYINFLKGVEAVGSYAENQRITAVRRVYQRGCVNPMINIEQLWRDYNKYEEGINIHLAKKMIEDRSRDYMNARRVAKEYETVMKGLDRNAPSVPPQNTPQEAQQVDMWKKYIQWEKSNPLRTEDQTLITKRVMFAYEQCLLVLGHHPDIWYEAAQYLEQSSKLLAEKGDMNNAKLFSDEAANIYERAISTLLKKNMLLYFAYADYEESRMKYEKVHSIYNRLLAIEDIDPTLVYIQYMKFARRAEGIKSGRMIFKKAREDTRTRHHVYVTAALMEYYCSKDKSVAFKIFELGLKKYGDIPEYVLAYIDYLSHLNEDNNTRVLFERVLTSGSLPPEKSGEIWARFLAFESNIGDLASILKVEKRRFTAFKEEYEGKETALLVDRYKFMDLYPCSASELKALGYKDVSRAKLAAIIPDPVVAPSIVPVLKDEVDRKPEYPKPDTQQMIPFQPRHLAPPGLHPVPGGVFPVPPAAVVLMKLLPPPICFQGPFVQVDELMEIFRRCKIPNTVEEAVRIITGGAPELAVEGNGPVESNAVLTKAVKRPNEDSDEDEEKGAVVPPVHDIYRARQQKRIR
inactive: [1] -0.008 | filanesib -0.041 | zotarolimus -0.033 | idasanutlin -0.087 | alisertib -0.056 | [2] 0.176 | gefitinib -0.005 | [3] 0.022 | lapatinib -0.012 | pictilisib 0.066 | [4] 0.004 | crizotinib -0.07 | [5] 0.025 | [6] 0.019 | duvelisib 0.061 | gandotinib 0 | tozasertib -0.021 | [7] -0.031 | doramapimod -0.022 | ispinesib 0.082

COASY isoform 2 (UniProt Q13057)
inactive: [1] 0.034 | filanesib -0.061 | zotarolimus 0.024 | idasanutlin -0.071 | alisertib -0.038 | [2] 0.01 | gefitinib -0.038 | [3] 0.045 | lapatinib 0.043 | pictilisib 0.028 | [4] -0.052 | crizotinib -0.071 | [5] 0.133 | [6] -0.09 | duvelisib 0.058 | gandotinib -0.058 | tozasertib -0.031 | [7] 0.045 | doramapimod -0.063 | ispinesib -0.057

CDC42EP1 (UniProt Q00587)
Sequence of UniProt Q00587 (Q00587 whole entry, looked up): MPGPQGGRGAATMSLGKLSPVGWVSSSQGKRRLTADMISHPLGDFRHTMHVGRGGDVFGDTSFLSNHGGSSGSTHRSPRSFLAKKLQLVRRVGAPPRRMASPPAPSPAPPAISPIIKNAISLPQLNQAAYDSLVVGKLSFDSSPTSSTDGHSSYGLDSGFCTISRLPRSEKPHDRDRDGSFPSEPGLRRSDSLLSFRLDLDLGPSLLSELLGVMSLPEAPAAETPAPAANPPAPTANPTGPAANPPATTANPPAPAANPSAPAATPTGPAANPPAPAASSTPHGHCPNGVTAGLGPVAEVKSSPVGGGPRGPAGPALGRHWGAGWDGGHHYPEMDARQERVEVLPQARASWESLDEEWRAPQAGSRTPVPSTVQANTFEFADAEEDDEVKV
inactive: [1] -0.139 | filanesib -0.07 | zotarolimus 0.014 | idasanutlin 0 | alisertib 0 | gefitinib 0.087 | [3] -0.057 | lapatinib -0.015 | pictilisib -0.143 | [4] -0.006 | [5] 0.019 | [6] -0.041 | duvelisib -0.061 | tozasertib -0.192 | [7] 0.073 | doramapimod 0.076 | ispinesib -0.327
active: [2] -0.492 | crizotinib -0.566 | gandotinib -0.524

CPT2 (UniProt P23786)
Sequence of UniProt P23786 (P23786 whole entry, looked up): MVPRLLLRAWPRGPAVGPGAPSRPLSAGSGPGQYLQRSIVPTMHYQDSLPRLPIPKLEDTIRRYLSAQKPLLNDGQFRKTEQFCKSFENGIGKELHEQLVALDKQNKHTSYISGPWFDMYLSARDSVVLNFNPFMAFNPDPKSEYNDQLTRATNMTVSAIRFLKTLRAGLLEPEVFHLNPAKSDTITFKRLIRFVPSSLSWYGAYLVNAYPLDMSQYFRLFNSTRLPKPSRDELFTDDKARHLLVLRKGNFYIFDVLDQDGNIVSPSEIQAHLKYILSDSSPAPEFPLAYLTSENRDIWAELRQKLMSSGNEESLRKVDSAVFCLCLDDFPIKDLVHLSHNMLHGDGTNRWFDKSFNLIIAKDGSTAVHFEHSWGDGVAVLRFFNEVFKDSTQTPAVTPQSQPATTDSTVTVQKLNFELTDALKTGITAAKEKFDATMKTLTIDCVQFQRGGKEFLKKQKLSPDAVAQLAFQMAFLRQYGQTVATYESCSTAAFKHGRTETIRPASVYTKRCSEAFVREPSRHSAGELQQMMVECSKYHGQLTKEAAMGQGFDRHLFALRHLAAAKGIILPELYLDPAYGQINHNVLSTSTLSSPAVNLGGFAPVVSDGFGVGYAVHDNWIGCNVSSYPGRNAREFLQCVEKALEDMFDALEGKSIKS
inactive: [1] 0.114 | filanesib -0.207 | alisertib -0.067 | [2] -0.199 | gefitinib 0.343 | [3] -0.005 | lapatinib 0.058 | pictilisib 0.57 | crizotinib -0.42 | [5] 0.06 | [6] -0.01 | duvelisib 0.069 | gandotinib 0.119 | tozasertib -0.049 | doramapimod -0.019 | ispinesib -0.306
active: zotarolimus 0.798 | idasanutlin 0.806 | [4] 0.701 | [7] 1.04

C16orf58 (UniProt Q96GQ5)
active: ispinesib -0.309
inactive: [1] -0.059 | filanesib -0.148 | zotarolimus -0.043 | idasanutlin -0.053 | alisertib -0.009 | [2] -0.009 | gefitinib 0.044 | [3] 0.037 | lapatinib 0.004 | pictilisib 0.015 | [4] 0.011 | crizotinib -0.057 | [5] 0.126 | [6] 0 | duvelisib 0.044 | gandotinib -0.08 | tozasertib -0.028 | [7] -0.035 | doramapimod 0.006

CERT isoform 3 (UniProt Q9Y5P4)
Sequence of UniProt Q9Y5P4 (Q9Y5P4 whole entry, looked up): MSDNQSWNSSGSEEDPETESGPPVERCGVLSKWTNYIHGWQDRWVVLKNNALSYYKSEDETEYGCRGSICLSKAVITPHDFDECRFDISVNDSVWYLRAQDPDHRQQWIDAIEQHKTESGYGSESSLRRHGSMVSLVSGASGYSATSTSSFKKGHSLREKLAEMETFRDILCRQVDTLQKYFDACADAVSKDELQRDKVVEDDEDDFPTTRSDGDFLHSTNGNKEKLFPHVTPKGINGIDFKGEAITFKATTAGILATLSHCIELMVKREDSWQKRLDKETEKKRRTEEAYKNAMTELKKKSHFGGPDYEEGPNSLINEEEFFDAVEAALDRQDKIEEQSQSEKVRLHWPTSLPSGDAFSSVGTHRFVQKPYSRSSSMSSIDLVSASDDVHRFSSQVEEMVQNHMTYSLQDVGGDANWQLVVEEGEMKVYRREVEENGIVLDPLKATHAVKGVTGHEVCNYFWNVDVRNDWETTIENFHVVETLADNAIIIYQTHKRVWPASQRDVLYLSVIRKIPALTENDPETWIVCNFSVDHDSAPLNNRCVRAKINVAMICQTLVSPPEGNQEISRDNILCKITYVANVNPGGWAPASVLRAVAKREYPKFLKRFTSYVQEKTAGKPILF
active: [6] -0.327
inactive: [1] -0.025 | filanesib 0.001 | zotarolimus 0.2 | idasanutlin -0.145 | alisertib -0.064 | [2] -0.201 | gefitinib 0.157 | [3] -0.004 | lapatinib 0.247 | pictilisib 0.186 | [4] 0.015 | crizotinib 0.102 | [5] 0.079 | duvelisib 0.067 | gandotinib 0.209 | tozasertib 0.068 | [7] -0.047 | doramapimod 0.192 | ispinesib 0.109

CA8 (UniProt P35219)
Sequence of UniProt P35219 (P35219 whole entry, looked up): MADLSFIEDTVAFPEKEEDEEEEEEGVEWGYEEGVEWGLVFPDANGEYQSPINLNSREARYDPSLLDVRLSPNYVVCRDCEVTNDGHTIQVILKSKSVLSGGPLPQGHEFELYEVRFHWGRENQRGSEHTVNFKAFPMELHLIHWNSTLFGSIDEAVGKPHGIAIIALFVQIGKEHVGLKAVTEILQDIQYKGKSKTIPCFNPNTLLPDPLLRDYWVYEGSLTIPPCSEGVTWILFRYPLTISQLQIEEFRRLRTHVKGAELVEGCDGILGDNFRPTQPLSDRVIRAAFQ
inactive: [1] 0.046 | filanesib -0.055 | zotarolimus 0.09 | idasanutlin -0.073 | alisertib -0.112 | [2] -0.086 | gefitinib 0.023 | [3] 0.032 | lapatinib 0.008 | pictilisib 0.173 | [4] 0.003 | crizotinib -0.008 | [5] 0.117 | [6] -0.06 | duvelisib 0.1 | gandotinib -0.064 | tozasertib 0.122 | [7] 0.096 | doramapimod -0.066 | ispinesib 0.103

CIZ1 (UniProt Q9ULV3)
inactive: [1] 0.039 | filanesib 0.04 | zotarolimus -0.006 | idasanutlin 0.054 | alisertib -0.042 | [2] -0.106 | gefitinib -0.099 | [3] 0.034 | lapatinib 0.025 | pictilisib 0.05 | [4] -0.008 | crizotinib -0.097 | [5] 0.017 | [6] -0.079 | duvelisib 0.004 | gandotinib -0.121 | tozasertib 0.022 | [7] 0.016 | doramapimod 0.005 | ispinesib -0.015

CMTM3 (UniProt Q96MX0)
Sequence of UniProt Q96MX0 (Q96MX0 whole entry, looked up): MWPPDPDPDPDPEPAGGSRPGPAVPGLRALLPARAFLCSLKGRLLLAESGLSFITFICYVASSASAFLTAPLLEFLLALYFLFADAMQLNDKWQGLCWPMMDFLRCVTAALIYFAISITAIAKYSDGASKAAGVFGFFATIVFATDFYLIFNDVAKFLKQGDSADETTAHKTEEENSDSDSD
inactive: [1] -0.122 | filanesib 0.105 | zotarolimus -0.075 | idasanutlin -0.045 | alisertib -0.069 | [2] -0.018 | gefitinib 0.021 | [3] 0.035 | lapatinib -0.062 | pictilisib -0.091 | [4] 0.063 | crizotinib -0.007 | [5] -0.002 | [6] -0.133 | duvelisib 0.028 | gandotinib 0.132 | tozasertib -0.026 | [7] -0.102 | doramapimod -0.065

CAMK2G isoform 6 (UniProt Q13555)
Sequence of UniProt Q13555 (Q13555 whole entry, looked up): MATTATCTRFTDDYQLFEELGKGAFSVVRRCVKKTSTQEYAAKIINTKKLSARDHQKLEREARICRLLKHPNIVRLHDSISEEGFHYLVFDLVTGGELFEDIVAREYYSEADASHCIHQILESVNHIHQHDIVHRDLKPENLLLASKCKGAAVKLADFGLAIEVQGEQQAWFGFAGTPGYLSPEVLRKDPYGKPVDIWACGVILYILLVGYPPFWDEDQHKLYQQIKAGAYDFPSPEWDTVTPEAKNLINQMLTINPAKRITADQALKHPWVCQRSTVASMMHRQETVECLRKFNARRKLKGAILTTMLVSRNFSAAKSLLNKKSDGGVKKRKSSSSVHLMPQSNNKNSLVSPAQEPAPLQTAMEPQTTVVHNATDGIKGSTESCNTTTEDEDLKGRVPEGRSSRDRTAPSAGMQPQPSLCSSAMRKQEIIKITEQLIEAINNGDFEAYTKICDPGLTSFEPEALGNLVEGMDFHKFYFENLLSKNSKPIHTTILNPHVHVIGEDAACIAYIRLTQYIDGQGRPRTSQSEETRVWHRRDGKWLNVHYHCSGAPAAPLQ
inactive: [1] -0.018 | filanesib 0.269 | zotarolimus 0.039 | idasanutlin -0.101 | alisertib -0.173 | [2] -0.032 | gefitinib -0.006 | [3] -0.204 | lapatinib 0.12 | pictilisib 0.141 | [4] -0.02 | crizotinib -0.146 | [5] -0.064 | [6] -0.116 | duvelisib -0.025 | gandotinib -0.041 | tozasertib 0.028 | [7] -0.004 | doramapimod 0.073 | ispinesib 0

CHERP (UniProt Q8IWX8)
inactive: [1] 0.04 | filanesib 0.266 | zotarolimus 0.051 | idasanutlin 0.063 | alisertib 0.002 | [2] -0.227 | gefitinib -0.02 | [3] 0.002 | lapatinib -0.023 | pictilisib 0.038 | [4] -0.087 | crizotinib -0.108 | [5] 0.109 | [6] 0.009 | duvelisib -0.025 | gandotinib -0.047 | tozasertib 0.08 | [7] 0.138 | doramapimod 0.01 | ispinesib -0.004

CSNK2B (UniProt P67870)
Sequence of UniProt P67870 (P67870 whole entry, looked up): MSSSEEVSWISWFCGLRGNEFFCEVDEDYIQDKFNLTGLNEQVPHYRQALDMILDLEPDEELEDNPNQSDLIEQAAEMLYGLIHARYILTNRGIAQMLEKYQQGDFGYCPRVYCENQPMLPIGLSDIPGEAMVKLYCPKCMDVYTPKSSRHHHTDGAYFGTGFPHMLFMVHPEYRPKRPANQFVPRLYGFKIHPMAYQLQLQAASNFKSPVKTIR
inactive: [1] 0.113 | filanesib -0.006 | zotarolimus -0.002 | idasanutlin -0.026 | alisertib -0.013 | [2] -0.196 | gefitinib -0.013 | [3] 0.028 | lapatinib 0.04 | pictilisib 0.079 | [4] 0.05 | crizotinib -0.037 | [5] 0.049 | [6] -0.128 | duvelisib 0.075 | gandotinib -0.027 | tozasertib 0.006 | [7] -0.005 | doramapimod -0.002 | ispinesib 0.016

CSNK2A2 (UniProt P19784)
active: [6] -0.234
inactive: [1] -0.042 | filanesib -0.019 | zotarolimus -0.003 | idasanutlin -0.094 | alisertib 0.001 | [2] -0.177 | gefitinib -0.031 | [3] 0.033 | lapatinib 0.02 | pictilisib 0.128 | [4] 0.068 | crizotinib -0.132 | [5] 0.039 | duvelisib 0.032 | gandotinib -0.097 | tozasertib -0.029 | [7] 0.013 | doramapimod 0.007 | ispinesib 0.084

CDAN1 (UniProt Q8IWY9)
Sequence of UniProt Q8IWY9 (Q8IWY9 whole entry, looked up): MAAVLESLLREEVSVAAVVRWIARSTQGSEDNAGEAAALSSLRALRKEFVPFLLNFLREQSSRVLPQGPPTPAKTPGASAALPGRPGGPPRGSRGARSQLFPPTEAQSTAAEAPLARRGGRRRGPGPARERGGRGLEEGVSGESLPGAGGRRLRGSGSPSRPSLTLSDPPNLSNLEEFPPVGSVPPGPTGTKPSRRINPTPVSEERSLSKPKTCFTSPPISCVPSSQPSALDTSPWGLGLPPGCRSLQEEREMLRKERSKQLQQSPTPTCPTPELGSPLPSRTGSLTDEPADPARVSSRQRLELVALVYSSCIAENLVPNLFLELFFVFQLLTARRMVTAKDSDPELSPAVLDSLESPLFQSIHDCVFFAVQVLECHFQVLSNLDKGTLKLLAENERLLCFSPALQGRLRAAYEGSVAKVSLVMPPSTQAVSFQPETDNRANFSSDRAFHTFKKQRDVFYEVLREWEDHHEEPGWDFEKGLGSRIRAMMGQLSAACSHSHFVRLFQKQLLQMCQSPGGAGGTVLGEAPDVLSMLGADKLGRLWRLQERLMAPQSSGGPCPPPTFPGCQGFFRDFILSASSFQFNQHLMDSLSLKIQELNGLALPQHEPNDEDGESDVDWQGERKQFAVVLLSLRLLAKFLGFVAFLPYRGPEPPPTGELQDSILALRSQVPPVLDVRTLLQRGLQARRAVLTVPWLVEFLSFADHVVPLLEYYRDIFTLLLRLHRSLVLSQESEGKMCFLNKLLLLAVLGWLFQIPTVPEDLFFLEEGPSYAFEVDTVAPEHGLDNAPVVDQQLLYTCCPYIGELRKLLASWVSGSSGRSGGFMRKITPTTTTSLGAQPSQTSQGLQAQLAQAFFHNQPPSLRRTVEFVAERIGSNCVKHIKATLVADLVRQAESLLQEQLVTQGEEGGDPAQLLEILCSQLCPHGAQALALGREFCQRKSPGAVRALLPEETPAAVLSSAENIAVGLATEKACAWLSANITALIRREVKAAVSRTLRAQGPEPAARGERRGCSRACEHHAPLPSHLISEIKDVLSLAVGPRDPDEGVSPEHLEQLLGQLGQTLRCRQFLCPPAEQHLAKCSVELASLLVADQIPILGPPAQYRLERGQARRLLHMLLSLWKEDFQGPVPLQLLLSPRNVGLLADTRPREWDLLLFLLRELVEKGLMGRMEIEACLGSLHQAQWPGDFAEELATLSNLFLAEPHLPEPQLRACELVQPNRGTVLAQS
inactive: [1] -0.032 | filanesib -0.017 | zotarolimus 0.008 | idasanutlin -0.088 | alisertib -0.041 | [2] -0.044 | gefitinib -0.034 | [3] 0.185 | lapatinib 0.005 | pictilisib 0.011 | [4] 0.058 | crizotinib 0.024 | [5] 0.175 | [6] 0.066 | duvelisib 0.025 | gandotinib -0.054 | tozasertib -0.098 | [7] 0.008 | doramapimod 0.034 | ispinesib -0.02

Reference: the supplement of paper PMC10849652
